FBW7 activator: human FBW7 E3 ligase activation, primary screen. Q969H0. AlphaScreen FBW7–phospho-cyclin E peptide binding, activator screen. normalized activity (activation), % at 26.1 µM. 0.13% of 650,000 active; in the data active = normalized activity above about 1.9%;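 note: purified mutant Fbw7 with reduced substrate affinity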
MITF primary: inhibitors of human MITF. AlphaScreen MITF homodimerization, bead proximity signal. inhibition, % at 2.6 µM. 0.91% of 650,000 active; in the data active = inhibition above about 50%;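 note: 0% = vehicle wells with protein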
Target sequence (O75030 whole entry, looked up): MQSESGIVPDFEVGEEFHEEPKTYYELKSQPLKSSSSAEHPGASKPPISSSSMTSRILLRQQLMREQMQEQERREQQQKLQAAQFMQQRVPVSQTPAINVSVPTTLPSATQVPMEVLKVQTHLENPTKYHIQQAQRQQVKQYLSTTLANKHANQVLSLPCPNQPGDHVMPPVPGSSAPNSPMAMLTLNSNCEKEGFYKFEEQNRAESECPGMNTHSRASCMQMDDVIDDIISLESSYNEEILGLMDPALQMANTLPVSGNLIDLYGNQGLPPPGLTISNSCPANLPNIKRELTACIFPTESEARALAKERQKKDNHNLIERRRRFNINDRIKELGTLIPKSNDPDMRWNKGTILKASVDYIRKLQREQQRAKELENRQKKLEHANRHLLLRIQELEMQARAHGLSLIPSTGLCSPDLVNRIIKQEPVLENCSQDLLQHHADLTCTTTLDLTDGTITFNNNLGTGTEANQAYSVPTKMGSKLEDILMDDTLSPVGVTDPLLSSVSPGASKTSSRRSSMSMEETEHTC
TEAD-YAP block: TEAD-YAP interaction inhibition. HEK-TIYL cells, TEAD-Gal4/YAP UAS-luciferase luminescence. inhibition, % at 9.12 µM. 1.4% of 640,000 active. AID 1259422; in the data active = inhibition above about 32%;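 note: 0% = median of test compound wells and 100% = reference inhibitor wells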
GPR151 activ: activators of human GPR151; Q8TDV0; activation, % at 11.2 µM; 1% of 650,000 active; AID 1508602; PathHunter beta-arrestin GPR151 cells, luminescence; in the data active = activation above about 4.9%;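 note: 0% = median of compound wells and 100% = cells with positive control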
GPR151 conf act: human GPR151 activation, confirmation screen; AID 1508609; GPR151 PathHunter beta-arrestin cells, luminescence, 90 min; % of EA-reagent control over plate median; 6,700 tested, under 10 active; shares compounds with GPR151 activ; activation, % at 11.2 µM;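 active = mean percent activation across replicates above the confirmation screen cutoff of 4.91%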
GPR119 counter: activates human GPR119 in a GPR151 counter-screen; activation, % at 11.2 µM; shares compounds with GPR151 activ; GPR119 PathHunter beta-arrestin cells, luminescence, 90 min; 0 = compound-well median, 100 = enzyme-acceptor control; 0.3% of 6,700 active;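 active = mean percent activation in the counterscreen above 29.09%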;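 note: counterscreen on off-target GPR119 to flag nonselective hits from the GPR151 activator screen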
* hit, by the source's call; x = no result shown; ! = a repeat was not active. The list is not random: actives were taken first. Their share in the collection is about 3.5%.

SMILES	FBW7 activator	MITF primary	TEAD-YAP block	GPR151 activ	GPR151 conf act	GPR119 counter
CCn1c(=N)n(CC(=O)c2ccc(Cl)cc2)c2ccccc21	2	-33	-41	0	x	x
COc1ccc(S(=O)(=O)NCCOC23CC4CC(CC(C4)C2)C3)cc1C	0	1	-12	5.3*	0	4
COc1cc(Br)cc(/C=N/NC(=O)CNc2ccccc2C)c1O	-1	14	25	5.9*	1	-1
Cc1ccc(F)c(CN2CCN3C(=O)[C@@H]4CCCN4C(=O)[C@H]3C2)c1	1	16	-1	-1	x	x
CCOC(=O)N1CCN(C(=O)CN2C(=O)CC(C)(C)S(=O)(=O)c3ccccc32)CC1	0	3	7	5.9*	-1	3
CCc1ccc(N(CC(=O)NC)S(C)(=O)=O)cc1	0	-12	-3	5.3*	0	-10
CCCC1(C2CCN(Cc3ccc(O)cc3)CC2)NC(=O)N(CC2CCCO2)C1=O (configuration not stated)	0	4	3	6.0*	0	2
O=C(O)CN1C(=O)/C(=C/c2ccc(I)o2)SC1=S	0	55*	-2	6.7*	0	0
Cc1ccc(C2=Nn3c(C)nnc3SC2)cc1	0	-4	15	2	x	x
Cc1cc(C)c(CN2CCC3(CCC(CNC(=O)c4ccn(C)n4)O3)CC2)cc1C (configuration not stated)	0	-10	1	1	x	x
CCN(CC)C(=O)C1CCCN(Cc2cccc([N+](=O)[O-])c2)C1 (configuration not stated)	0	40	5	3	x	x
CCOCCCNCc1ccccc1OCc1ccccc1	0	-13	0	13*	-1	-6
O=C(COC(=O)c1cccc(S(=O)(=O)NCC(F)(F)F)c1)c1ccccc1	0	16	-9	5.6*	-1	0
COc1cc(/C=C2\N=C(c3cc(OC)c(OC)c(OC)c3)OC2=O)cc(Br)c1OC(C)=O	0	11	7	5.5*	0	12
CCCC1=NN2C(=N)/C(=C/c3ccc(OCCOc4ccc(C)c(C)c4)cc3)C(=O)N=C2S1	0	9	4	-1	x	x
CCOC(=O)CC1=CSC2=NC(C(F)(F)F)(C(F)(F)F)NC(=O)N12	0	5	7	5.6*	0	-2
CCc1ccc(-n2c(SCc3cc(=O)n4c(C)cccc4n3)nc3[nH]ncc3c2=O)cc1	0	1	-7	5.8*	1	11
COc1cccc(NC(=O)c2ccc(-c3cccc(OC)c3)nc2N2CCOCC2)c1	0	15	-13	1	x	x
CCCCC[C@H](O)/C=C/[C@H]1C(=O)C[C@H](O)[C@@H]1C/C=C\CCCC(=O)O	x	13	x	1	x	x
CN(C)c1ccc(/C=C(\C#N)c2nn(-c3ccccc3)c(N)c2C#N)cc1[N+](=O)[O-]	0	8	-4	2	x	x
C=CCOc1ccccc1CN1CCN(Cc2ccsc2)C(CCO)C1 (configuration not stated)	0	1	2	6.1*	-1	-5
Cc1ccc(CN=Cc2c(NCc3ccc(C)cc3)nc3ccccn3c2=O)cc1	0	1	-16	5.3*	0	-1
COc1ccccc1C(=O)Nc1cc2nn(-c3ccc(Cl)cc3)nc2cc1C	0	-7	10	-1	x	x
O=[N+]([O-])c1ccccc1S(=O)(=O)N1CCN(Cc2cccc(Br)c2)CC1	0	21	-4	2	x	x
CC1(C)OC(=O)C(=CNC(CCC(N)=O)C(=O)O)C(=O)O1 (configuration not stated)	0	12	-10	6.4*	1	-3
SMILES	FBW7 activator	MITF primary	TEAD-YAP block	GPR151 activ	GPR151 conf act	GPR119 counter
COc1ccc(NC(=O)N2CCC(CN3CCOCC3)CC2)cc1OC	0	5	5	6.9*	1	6
O=C(Cn1c(-c2ccccn2)nc2ccccc21)Nc1nc2ccccc2s1	0	-5	1	6.0*	0	4
Brc1ccc2c(ccc[n+]2C/C=C/c2ccccc2)c1	0	-3	14	6.2*	1	-7
CCCOc1ccccc1CNC(C)(C)C	0	-22	-13	9.3*	1	3
COc1cccc(-c2n[nH]c(=S)n2Cc2ccco2)c1OC	1	11	-10	9.1*	1	6
CCN1/C(=C/c2ccc3cc(NC(C)=O)ccc3[n+]2CC)Sc2cc(C)ccc21	0	25	15	0	x	x
C[C@H]1O[C@@H](O[C@H]2[C@@H](O)C[C@H](O[C@H]3[C@@H](O)C[C@H](O[C@H]4CCC5(C)[C@H](CC[C@@H]6[C@@H]5C[C@@H](O)C5(C)C(C7=CC(=O)OC7)CCC65O)C4)O[C@@H]3C)O[C@@H]2C)C[C@H](O)[C@@H]1O (some centres not stated)	0	-7	x	5.0*	0	98*
O=C(CSc1ccc([N+](=O)[O-])cn1)Nc1cccc(C(F)(F)F)c1	0	-4	6	5.6*	-1	-7
CCCCCCCC1=NN2C(=N)/C(=C/c3ccc(N(C)C)cc3)C(=O)N=C2S1	0	17	-3	5.7*	0	12
CC1(C)CC(=O)C2=C(C1)N(c1cccc(C(F)(F)F)c1)C(N)=C(C#N)C2c1ccc2c(c1)OCO2 (configuration not stated)	0	4	0	1	x	x
COc1ccc(OC)c(CN2CCC(C(=O)NCc3ccc(C)cc3)CC2)c1	0	23	3	-1	x	x
O=C(NCCCn1ccnc1)C(=O)NCC1OCCN1S(=O)(=O)c1ccccc1 (configuration not stated)	0	49	-2	0	x	x
C=CCN1C2=NCCCN2c2ccccc21	0	1	6	-1	x	x
CCn1cc(C(=O)NC2CCCCCC2)c(=O)c2cc(S(=O)(=O)N(C)C)ccc21	0	8	-12	1	x	x
Cc1cccc(-n2cc(-c3ccccc3)nc2SCC(=O)Nc2ccc(Cl)cc2)c1	0	11	-8	6.3*	0	2
CC1CCN(C(C(=O)Nc2ccc(C(C)C)cc2)c2ccccc2)CC1 (configuration not stated)	0	9	-7	4	x	x
c1ccc(C2=NCCCO2)cc1	0	-22	9	10*	1	-6
Cn1nnc2c(N3CCC4(CC3)OCCO4)nc(Cc3ccc(Cl)cc3Cl)nc21	0	2	8	6.8*	0	3
O=C(COC(=O)c1cc(O)[nH]c(=O)c1)Nc1cc(C(F)(F)F)ccc1Cl	0	15	-1	2	x	x
Cc1ccc(S(=O)(=O)n2cnc3cc(C)c(C)cc32)cc1	0	12	-6	0	x	x
CCOc1ccc(N(C(C)C(=O)Nc2cc(Cl)ccc2C)S(C)(=O)=O)cc1 (configuration not stated)	0	9	16	1	x	x
COc1cc(OC)cc(C(=O)NC2C3CC4CC(C3)CC2C4)c1 (configuration not stated)	0	-1	3	12*	0	-8
O=C(Nc1ccc2oc(-c3cc(Br)ccc3Cl)nc2c1)c1ccc(I)cc1	0	7	2	0	x	x
